The source of these data is article PMC12529666, “Dysregulation of AGO2-miRNA dynamics underlies the AGO2-associated Lessel–Kreienkamp syndrome”.

B1: ACATCTTG (ssRNA)
RNA 1: GAGUUCUACAGUCCGACGAUCCCAACACAUCUUGCACCUGGAAUUCUCGGGUGCCAA
RNA 2: UGGAGUGUGACAAUGGUGUUUG
DNA 1: GATCGTCGGACTGTAGAACTC
DNA 2: TTGGCACCCGAGAATTCCA
modifications: constant regions annealed to DNA blockers; guide miR-122 5' phosphate
B2: ATGCTTTG (ssRNA)
RNA 1: GAGUUCUACAGUCCGACGAUCCCAACAUGCUUUGCACCUGGAAUUCUCGGGUGCCAA
RNA 2: UGGAGUGUGACAAUGGUGUUUG
DNA 1: GATCGTCGGACTGTAGAACTC
DNA 2: TTGGCACCCGAGAATTCCA
modifications: constant regions annealed to DNA blockers; guide miR-122 5' phosphate
B3: ATACTTCG (ssRNA)
RNA 1: GAGUUCUACAGUCCGACGAUCCCAACAUACUUCGCACCUGGAAUUCUCGGGUGCCAA
RNA 2: UGGAGUGUGACAAUGGUGUUUG
DNA 1: GATCGTCGGACTGTAGAACTC
DNA 2: TTGGCACCCGAGAATTCCA
modifications: constant regions annealed to DNA blockers; guide miR-122 5' phosphate
B4: GTACCCCG (ssRNA)
RNA 1: GAGUUCUACAGUCCGACGAUCCCAACGUACCCCGCACCUGGAAUUCUCGGGUGCCAA
RNA 2: UGGAGUGUGACAAUGGUGUUUG
DNA 1: GATCGTCGGACTGTAGAACTC
DNA 2: TTGGCACCCGAGAATTCCA
modifications: constant regions annealed to DNA blockers; guide miR-122 5' phosphate
B5: ACATTTTG (ssRNA)
RNA 1: GAGUUCUACAGUCCGACGAUCCCAACACAUUUUGCACCUGGAAUUCUCGGGUGCCAA
RNA 2: UGGAGUGUGACAAUGGUGUUUG
DNA 1: GATCGTCGGACTGTAGAACTC
DNA 2: TTGGCACCCGAGAATTCCA
modifications: constant regions annealed to DNA blockers; guide miR-122 5' phosphate
B6: ATGTCCCG (ssRNA)
RNA 1: GAGUUCUACAGUCCGACGAUCCCAACAUGUCCCGCACCUGGAAUUCUCGGGUGCCAA
RNA 2: UGGAGUGUGACAAUGGUGUUUG
DNA 1: GATCGTCGGACTGTAGAACTC
DNA 2: TTGGCACCCGAGAATTCCA
modifications: constant regions annealed to DNA blockers; guide miR-122 5' phosphate
B7: ACGTCTTG (ssRNA)
RNA 1: GAGUUCUACAGUCCGACGAUCCCAACACGUCUUGCACCUGGAAUUCUCGGGUGCCAA
RNA 2: UGGAGUGUGACAAUGGUGUUUG
DNA 1: GATCGTCGGACTGTAGAACTC
DNA 2: TTGGCACCCGAGAATTCCA
modifications: constant regions annealed to DNA blockers; guide miR-122 5' phosphate
B8: ATGTCTCG (ssRNA)
RNA 1: GAGUUCUACAGUCCGACGAUCCCAACAUGUCUCGCACCUGGAAUUCUCGGGUGCCAA
RNA 2: UGGAGUGUGACAAUGGUGUUUG
DNA 1: GATCGTCGGACTGTAGAACTC
DNA 2: TTGGCACCCGAGAATTCCA
modifications: constant regions annealed to DNA blockers; guide miR-122 5' phosphate
B9: ACATTTCG (ssRNA)
RNA 1: GAGUUCUACAGUCCGACGAUCCCAACACAUUUCGCACCUGGAAUUCUCGGGUGCCAA
RNA 2: UGGAGUGUGACAAUGGUGUUUG
DNA 1: GATCGTCGGACTGTAGAACTC
DNA 2: TTGGCACCCGAGAATTCCA
modifications: constant regions annealed to DNA blockers; guide miR-122 5' phosphate
B10: GTACTTCG (ssRNA)
RNA 1: GAGUUCUACAGUCCGACGAUCCCAACGUACUUCGCACCUGGAAUUCUCGGGUGCCAA
RNA 2: UGGAGUGUGACAAUGGUGUUUG
DNA 1: GATCGTCGGACTGTAGAACTC
DNA 2: TTGGCACCCGAGAATTCCA
modifications: constant regions annealed to DNA blockers; guide miR-122 5' phosphate
B11: ATACCTCG (ssRNA)
RNA 1: GAGUUCUACAGUCCGACGAUCCCAACAUACCUCGCACCUGGAAUUCUCGGGUGCCAA
RNA 2: UGGAGUGUGACAAUGGUGUUUG
DNA 1: GATCGTCGGACTGTAGAACTC
DNA 2: TTGGCACCCGAGAATTCCA
modifications: constant regions annealed to DNA blockers; guide miR-122 5' phosphate
B12: GCATCTTG (ssRNA)
RNA 1: GAGUUCUACAGUCCGACGAUCCCAACGCAUCUUGCACCUGGAAUUCUCGGGUGCCAA
RNA 2: UGGAGUGUGACAAUGGUGUUUG
DNA 1: GATCGTCGGACTGTAGAACTC
DNA 2: TTGGCACCCGAGAATTCCA
modifications: constant regions annealed to DNA blockers; guide miR-122 5' phosphate

Chain of AGO2 A367P (Q9UKV8 whole entry A367P/S387D/S824A/S828D/S831D/S834A): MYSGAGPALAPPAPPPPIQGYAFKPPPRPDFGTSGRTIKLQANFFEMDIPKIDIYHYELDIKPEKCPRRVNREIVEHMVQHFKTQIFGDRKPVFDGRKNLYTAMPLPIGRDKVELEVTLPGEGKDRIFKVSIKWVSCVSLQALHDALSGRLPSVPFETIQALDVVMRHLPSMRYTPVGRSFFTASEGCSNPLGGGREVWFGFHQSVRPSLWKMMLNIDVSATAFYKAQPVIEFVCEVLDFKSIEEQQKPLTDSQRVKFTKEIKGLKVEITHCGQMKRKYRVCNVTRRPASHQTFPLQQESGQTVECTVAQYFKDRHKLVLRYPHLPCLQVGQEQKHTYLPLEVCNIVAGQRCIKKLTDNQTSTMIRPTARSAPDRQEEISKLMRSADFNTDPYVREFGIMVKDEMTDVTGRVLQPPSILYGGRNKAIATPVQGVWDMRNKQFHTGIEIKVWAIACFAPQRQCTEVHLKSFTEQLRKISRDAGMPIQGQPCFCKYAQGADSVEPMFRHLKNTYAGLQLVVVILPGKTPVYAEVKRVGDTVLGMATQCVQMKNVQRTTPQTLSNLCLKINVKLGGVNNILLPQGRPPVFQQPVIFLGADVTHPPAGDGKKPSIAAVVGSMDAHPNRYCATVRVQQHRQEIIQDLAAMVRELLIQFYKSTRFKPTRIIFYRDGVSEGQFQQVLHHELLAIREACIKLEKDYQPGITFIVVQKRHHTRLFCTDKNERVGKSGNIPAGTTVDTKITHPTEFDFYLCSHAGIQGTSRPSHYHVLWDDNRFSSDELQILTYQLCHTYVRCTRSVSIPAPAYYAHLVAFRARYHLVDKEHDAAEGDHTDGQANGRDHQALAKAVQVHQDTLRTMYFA
Chain of AGO2 T357M (Q9UKV8 whole entry T357M/S387D/S824A/S828D/S831D/S834A): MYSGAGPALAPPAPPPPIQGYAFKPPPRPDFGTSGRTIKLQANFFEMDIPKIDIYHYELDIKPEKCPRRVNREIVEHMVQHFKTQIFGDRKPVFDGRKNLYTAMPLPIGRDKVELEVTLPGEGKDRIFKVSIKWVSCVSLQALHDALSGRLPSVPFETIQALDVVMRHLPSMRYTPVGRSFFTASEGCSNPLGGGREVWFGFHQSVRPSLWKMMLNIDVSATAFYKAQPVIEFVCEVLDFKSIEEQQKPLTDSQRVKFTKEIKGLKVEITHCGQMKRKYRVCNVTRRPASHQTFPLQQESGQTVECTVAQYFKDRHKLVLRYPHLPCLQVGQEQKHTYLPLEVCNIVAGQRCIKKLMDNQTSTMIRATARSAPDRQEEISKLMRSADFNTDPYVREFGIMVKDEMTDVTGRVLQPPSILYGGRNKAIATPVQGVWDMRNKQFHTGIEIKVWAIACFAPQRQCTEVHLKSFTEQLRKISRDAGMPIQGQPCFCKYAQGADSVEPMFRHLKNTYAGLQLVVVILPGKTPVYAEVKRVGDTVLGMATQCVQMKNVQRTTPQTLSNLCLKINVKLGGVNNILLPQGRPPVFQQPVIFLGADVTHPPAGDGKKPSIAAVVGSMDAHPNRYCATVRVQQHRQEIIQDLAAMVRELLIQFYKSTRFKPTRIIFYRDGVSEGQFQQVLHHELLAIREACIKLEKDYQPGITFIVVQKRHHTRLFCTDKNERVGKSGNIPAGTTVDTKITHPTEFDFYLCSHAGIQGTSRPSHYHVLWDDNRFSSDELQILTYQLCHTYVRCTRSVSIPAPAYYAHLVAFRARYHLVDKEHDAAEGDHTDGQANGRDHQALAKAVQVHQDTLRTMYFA
Chain of AGO2 L192P (Q9UKV8 whole entry L192P/S387D/S824A/S828D/S831D/S834A): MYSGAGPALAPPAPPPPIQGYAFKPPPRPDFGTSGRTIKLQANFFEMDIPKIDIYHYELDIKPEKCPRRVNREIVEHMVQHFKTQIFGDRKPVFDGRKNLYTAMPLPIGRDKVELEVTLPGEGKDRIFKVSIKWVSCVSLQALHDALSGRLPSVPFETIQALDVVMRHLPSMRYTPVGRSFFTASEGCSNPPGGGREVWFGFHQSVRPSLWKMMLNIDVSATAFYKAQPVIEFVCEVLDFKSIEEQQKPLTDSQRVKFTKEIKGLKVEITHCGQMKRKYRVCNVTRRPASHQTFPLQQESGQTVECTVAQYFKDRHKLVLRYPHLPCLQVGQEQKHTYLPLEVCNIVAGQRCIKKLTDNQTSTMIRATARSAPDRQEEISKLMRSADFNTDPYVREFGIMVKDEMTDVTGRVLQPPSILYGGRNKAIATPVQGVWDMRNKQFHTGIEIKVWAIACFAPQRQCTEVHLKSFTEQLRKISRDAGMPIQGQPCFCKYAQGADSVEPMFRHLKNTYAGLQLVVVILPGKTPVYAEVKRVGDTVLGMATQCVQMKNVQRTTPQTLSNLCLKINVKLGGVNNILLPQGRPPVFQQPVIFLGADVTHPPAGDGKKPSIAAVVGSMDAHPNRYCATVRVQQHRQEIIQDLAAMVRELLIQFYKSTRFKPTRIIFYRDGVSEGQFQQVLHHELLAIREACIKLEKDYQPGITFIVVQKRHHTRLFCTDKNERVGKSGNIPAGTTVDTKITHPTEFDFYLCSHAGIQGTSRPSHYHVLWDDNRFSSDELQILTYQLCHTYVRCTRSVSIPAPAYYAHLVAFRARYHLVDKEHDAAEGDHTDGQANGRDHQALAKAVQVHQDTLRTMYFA

The target of the first test is AGO2 L192P (Homo sapiens, UniProt Q9UKV8 1-859, L192P;S387D;S824A;S828D;S831D;S834A). As to the kind of experiment: RNA Bind-n-Seq (nitrocellulose filter binding and sequencing); miR-122 guide loaded in AGO2; 60 min incubation; 30 mM Tris pH 8.0, 100 mM potassium acetate, 2 mM magnesium acetate, 0.5 mM TCEP, 0.005% NP-40, 0.01 mg/ml yeast tRNA; 3 nM AGO2-miR-122, 100 nM RNA library; 60; high values mean tight binding. The following applies: protein: recombinant; tags: His6 (N-terminal, pFastBac HTA). A digest of the protocol:
(§1)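 Fold enrichment is each target's read fraction divided by its read fraction in the input library. Sf9 insect cells expressed His-tagged AGO2 from baculovirus; the protein was loaded with a synthetic guide RNA and purified by Ni-NTA and a biotinylated capture oligo. The bound RNA was extracted, reverse-transcribed, barcode-amplified and sequenced on Illumina.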
Take B1: the binding signal is 0.386 fold enrichment over input.
Regarding B2, the binding signal was 0.354 fold enrichment over input.
B3: the binding signal is 0.406 fold enrichment over input.
As to B4, the binding signal is 0.358 fold enrichment over input.
Consider B5, for which the binding signal is 0.41 fold enrichment over input.
Take B6: the binding signal is 0.319 fold enrichment over input.
With B7, the binding signal is 0.319 fold enrichment over input.
For the molecule B8, the binding signal was 0.316 fold enrichment over input.
As for B9, the binding signal is 0.421 fold enrichment over input.
On to B10, for which the binding signal was 0.351 fold enrichment over input.
For B11, the binding signal was 0.339 fold enrichment over input.
Regarding B12, the binding signal was 0.349 fold enrichment over input.

The next test concerns the target AGO2 A367P (Homo sapiens, UniProt Q9UKV8 1-859, A367P;S387D;S824A;S828D;S831D;S834A). The test is described as above. The following applies: protein: recombinant; tags: His6 (N-terminal, pFastBac HTA). In short, it runs like this:
as §1
On to B1, for which the binding signal was 0.135 fold enrichment over input.
Take B2: the binding signal is 0.12 fold enrichment over input.
Turning to B3, the binding signal was 0.138 fold enrichment over input.
On the same count and under the same terms, then B4, with 0.123 fold enrichment over input; and B5, with 0.143 fold enrichment over input.
On to B6, for which the binding signal was 0.125 fold enrichment over input.
Take B7: the binding signal was 0.134 fold enrichment over input.
Still for that read-out and setting: then B9, with 0.151 fold enrichment over input.
On the same count and under the same terms, then B10, with 0.13 fold enrichment over input; and B11, with 0.127 fold enrichment over input.
The same measure, in the same setting: then B12, with 0.123 fold enrichment over input.

The next test concerns the target AGO2 T357M (Homo sapiens, UniProt Q9UKV8 1-859, T357M;S387D;S824A;S828D;S831D;S834A). The test is described as above. The following applies: protein: recombinant; tags: His6 (N-terminal, pFastBac HTA). In short, it runs like this: as §1
Regarding B1, the binding signal is 0.458 fold enrichment over input.
Same read-out and setting: the value for B2 was 0.455 fold enrichment over input.
Consider B3, for which the binding signal is 0.509 fold enrichment over input.
Turning to B4, the binding signal is 0.475 fold enrichment over input.
Take B5: the binding signal is 0.537 fold enrichment over input.
On to B6, for which the binding signal was 0.416 fold enrichment over input.
With B7, the binding signal was 0.501 fold enrichment over input.
Take B8: the binding signal is 0.415 fold enrichment over input.
As to B9, the binding signal is 0.514 fold enrichment over input.
Turning to B10, the binding signal was 0.538 fold enrichment over input.
The same measure, in the same setting: then B11, with 0.409 fold enrichment over input; and B12, with 0.425 fold enrichment over input.
